Results on 15 compounds are retold here after PubChem BioAssay (NCI).

The structures appear in SMILES notation. Compounds without any hit were thinned out: in the full panel of roughly 83,000, 20% have a hit.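 Step 1: grow cells in 96-well plates. Step 2: add test compound at a single concentration. Step 3: incubate 48 h. Step 4: record percent growth.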 Unmarked numbers belong to inactive results. Active and inactive are the calls of the source. How the source made its calls: active means growth percent below 10; inactive means the rest.

What all share (test): NCI-60 one-dose screen, 48 h (100 = growth as untreated, 0 = no growth, -100 = all killed)
Settings in all cases: 10 µM unless noted

Assay [1] deals with DU-145 prostate.
Assay [2] relates to K-562 leukemia.
Assay [3] has as its system MALME-3M melanoma.
Assay [4] concerns MDA-MB-231 breast.
In assay [5] the test system is RXF 393 renal.
Assay [6] relates to SF-268 CNS.
Assay [7] deals with SF-539 CNS.
For assay [8], the system named is UACC-257 melanoma.
For assay [9], the system named is M14 melanoma.

For `COc1cc2c(cc1OC)C(=O)/C(=C/c1cc(-c3ccc4c(c3)OCO4)n[nH]1)C2`, the growth was 1.19% (active) in assay [1]; -41.5% (active) in assay [2]; 43.7% in [3]; 24.6% in assay [4]; -39.8% (active) in assay [5]; -53.4% (active) in [6]. Besides, the growth is -80.9% (active) in assay [7], 77.1% in assay [8] and 5.68% (active) in [9].
On to `CC(C)(C)c1ccc(OP(=S)(N/N=C/c2ccccc2O)Oc2ccc(C(C)(C)C)cc2)cc1`, for which the growth in [1] was 92%; in [2], 59%; in [3] it was 86.8%; in assay [4], 63.5%; in assay [5] it was 87.3%; in [6], 69.8%. The growth was 66.8% in assay [7], 59.8% in assay [8] and 77.7% in assay [9].
Take `Cc1cc(Cl)c2c(N(C)C)cccc2n1`: the growth is 106% in [1]; 59.5% in assay [2]; 87.2% in assay [3]; 92.8% in [4]; 116% in [5]; 111% in assay [6]. The growth in [7] is 106%; in assay [8] it was 102%; in [9], 92%.
Turning to `Cc1[c-]onc1C.Cc1[c-]onc1C.[Ag].[Ag].[NH-]S(=O)(=O)c1ccc(N=Nc2cc(N=Nc3ccc(S([NH-])(=O)=O)cc3)c3c(NC(=O)C(Cl)Cl)cccc3c2OC(=O)C(Cl)Cl)cc1`, the growth in assay [1] is 70.5%; in [2] it was 59.7%; in [3], 7.7% (active); in assay [4] it was 45.8%; in assay [5], 89.2%; in assay [6] it was 84.5%. Moreover, the growth in assay [7] was 92.8%; in [8], 78.5%; in [9] it was 103%.
In the case of `NS(=O)(=O)c1ccc(CCNC(=O)/C=C/c2ccc(Cl)cc2)cc1`, the growth in assay [1] is 99.5%; in assay [2], 90.4%; in assay [3], 90.4%; in [4], 98.4%; in assay [5], 122%; in assay [6], 95.6%. The growth is 101% in [7], 104% in [8] and 99.2% in [9].
Consider `Nc1c(C(=O)Nc2cccc(Br)c2)sc2nc3c(cc12)C(=O)CCC3`, for which the growth in assay [1] is 1.18% (active); in assay [2], 13.7%; in assay [3], 16.6%; in [4], 38.5%; in assay [5] it was -1.14% (active); in [6], 62.6%. For the same compound, the growth in assay [7] is 25.5%; in [8], 68%; in assay [9], 35.7%.
As to `C[N+](C)(CCCCCC[N+](C)(C)C1c2ccccc2-c2ccccc21)C1c2ccccc2-c2ccccc21`, the growth is 118% in [1]; 99.5% in assay [2]; 104% in assay [3]; 115% in [4]; 113% in assay [5]; 111% in assay [6]. In addition, the growth in assay [7] was 102%; in assay [8] it was 103%; in [9] it was 106%.
For `COc1cc(C(=O)/C=C/c2cc(-c3ccc4c(c3)OCO4)n[nH]2)cc(OC)c1OC`, the growth in assay [1] was 0.359% (active); in [2], -17% (active); in assay [3], 68.5%; in assay [4], 30.6%; in [5] it was 1.1% (active); in assay [6] it was -8.16% (active). For the same compound, the growth in assay [7] is -51.9% (active); in [8], 76.5%; in assay [9], 81.4%.
With `Cc1ccc(Nc2c(C(N)=O)cnc3ccc(S(=O)(=O)Nc4cc(C)on4)cc23)cc1`, the growth was 109% in [1]; 117% in assay [2]; 108% in assay [3]; 99.5% in assay [4]; 105% in assay [5]; 104% in assay [6]. Moreover, the growth is 92.7% in assay [7], 101% in [8] and 100% in assay [9].
As to `COc1ccc(C(=O)/C=C/c2cc(-c3cc(OC)c(OC)c(OC)c3)n[nH]2)cc1OC`, the growth in [1] is 1.8% (active); in assay [2], 3.36% (active); in assay [3], -75.5% (active); in [4] it was -4.03% (active); in assay [5] it was -78.8% (active); in assay [6] it was -20.1% (active). Also, the results for the growth in [7], in assay [8] and in assay [9] were -96.2% (active), 24.6% and -7.08% (active), respectively.
On to `C/C(=N/NC(N)=S)C(=O)O`, for which the growth in [1] is 102%; in assay [2], 55.3%; in [3], 102%; in [4], 91.1%; in [5], 116%; in assay [6] it was 101%. Also, the growth in [7] is 101%; in [8] it was 61.1%; in assay [9], 97.4%.
With `c1ccc(C2Cc3ccccc3C2=NC2CCCCC2)cc1` (stereo not given), the growth in [1] was 115%; in assay [2], 99.6%; in assay [3] it was 116%; in assay [4] it was 97.2%; in assay [5], 110%; in [6], 102%. Further, the growth in [7] is 89.3%; in assay [8], 110%; in [9], 91.7%.
With `COC(=O)[C@@H]1[C@H]2C[C@H]3c4[nH]c5cc(OC)ccc5c4CCN3C[C@@H]2C[C@H](OC(=O)/C=C/c2ccnc(OC)c2)[C@H]1OC`, the growth is 91.8% in assay [1]; 99.3% in assay [2]; 67.6% in [3]; -54.6% (active) in assay [4]; 92.4% in [5]; 84.1% in assay [6]. For the same compound, the growth in [7] was 90.1%; in [8], 78.3%; in assay [9] it was 93.2%.
`CN1CCN(c2nc(-c3cccc4ccccc34)nc3sc4c(c23)CCCCCC4)CC1`: the growth in [1] was 102%; in assay [2] it was 85.3%; in assay [3], 81.3%; in assay [4], 61.8%; in [5] it was 60.9%; in assay [6] it was 82%. Further, the results for the growth in [7], in assay [8] and in [9] were 86%, 94.4% and 93.2%, respectively.
Regarding `O=C(c1ccccc1)C(CN1CCOCC1)c1ccccc1` (stereo not given), the growth in assay [1] is 28.9%; in [2], 7.04% (active); in assay [3], -3.82% (active); in [4] it was 33.2%; in [5] it was 25.9%; in [6], 27%. The growth in assay [7] was 37.3%; in assay [8], 51.5%; in assay [9], 27.8%.
